Measurements as given in the supplement of paper PMC10981050.
Where “and” joins values, the source holds several entries; their conditions need not be identical. Equal entries are not always repeated. Structures can show the parent of a compound that is named as a salt.

Tests used:
Experiment in all cases: cell viability relative to vehicle control; higher = less cytotoxic
Settings in all cases: 10 µM
[1] = tested on: K562
Summary of the method: (§1)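 Screening covered the Selleck bioactive, kinase and epigenetic probe libraries, less identity-inconsistent compounds, on CRISPR-edited mutant clones and isogenic wild-type clones of four leukaemia lines. Cells, at 2000 per well in 50 µL medium, received a single 10 µM acoustically dispensed dose. After 48 h the supernatant was removed and CellTiter-Glo luminescence was read. Viability was analysed in Genedata Screener as percent of the on-plate vehicle control.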

[2] = tested on: MARIMO
Summary of the method: as §1

[3] = tested on: MOLM14
Summary of the method: as §1

[4] = tested on: OCI-AML2
Summary of the method: as §1

SMILES	cell viability ([1]; SRSF2 genotype: SRSF2 P95H/wt)	cell viability ([1]; SRSF2 genotype: SRSF2 wt/wt)	cell viability ([2]; SRSF2 genotype: SRSF2 P95H/wt)	cell viability ([2]; SRSF2 genotype: SRSF2 wt/wt)	cell viability ([3]; SRSF2 genotype: SRSF2 P95H/wt)	cell viability ([3]; SRSF2 genotype: SRSF2 wt/wt)	cell viability ([4]; SRSF2 genotype: P95H/wt)	cell viability ([4]; SRSF2 genotype: wt/wt)
O=c1c(O)c(-c2ccc(O)c(O)c2)oc2cc(O)cc(O)c12 [Quercetin dihydrate (Sophoretin)]	107% and 99.5%	92.6%	98.4%	98%	100%	99.6%	97.4%	96.5%
COc1nc(C)cnc1NS(=O)(=O)c1cccnc1-c1ccc(-c2nnco2)cc1 [Zibotentan (ZD4054)]	98.4% and 103%	98.4%	99%	97.6%	100%	97.5%	102%	105%
C=C1CC[C@@H]2[C@](C)(CO)[C@H](O)CC[C@@]2(C)[C@@H]1C/C=C1/C(=O)OC[C@H]1O [Andrographolide]	64.7% and 47.9%	59.5%	20.5%	19.6%	11.1%	6.73%	23.4%	22.4%
Cc1c(Cl)cccc1Nc1ccccc1C(=O)O [Tolfenamic acid]	103% and 101%	101%	107%	102%	99.8%	102%	106%	106%
c1ccc(Cn2c(-c3ccc(OCC(C4CCNCC4)n4c(-c5ccccc5)nc5ccccc54)cc3)nc3ccccc32)cc1 (stereo not drawn) [Deltarasin]	0.43% and 0.39%	0.44%	0.34%	0.33%	0.28%	0.28%	0.24%	0.3%
C=CC(=O)N1CCN(C(=O)CNc2cc(I)c(Cl)cc2O)CC1 [K-Ras(G12C) inhibitor 12]	78.9% and 84.7%	75.2%	79.8%	83.6%	62.9%	81.2%	93.3%	88.1%
CCN(CC)CCOC(=O)c1ccc(N)cc1 [Procaine (Novocaine) HCl]	98.7% and 100%	95.9%	109%	112%	98.6%	99.7%	93.2%	110%
C=CCc1ccc(O)c(-c2cc(CC=C)ccc2O)c1 [Magnolol]	85.6% and 95.6%	96.6%	99.5%	112%	93.9%	103%	86.2%	106%
O=C(O)CCCC[C@@H]1CCSS1 (racemic) [Thioctic acid]	94.1% and 87.7%	88.3%	93.1%	99.4%	92.8%	94.1%	97.1%	98.9%
O=C1C[C@@H](c2ccc(O)c(O)c2)Oc2cc(O)cc(O)c21 [Eriodictyol]	98.5% and 97.3%	108%	88.6%	96.1%	112%	104%	96.8%	95.2%
CC1(C)O[C@@H]2C[C@H]3[C@@H]4CCC5=CC(=O)C=C[C@]5(C)[C@@]4(F)[C@@H](O)C[C@]3(C)[C@]2(C(=O)CO)O1 [Triamcinolone Acetonide]	101% and 100%	102%	107%	97.1%	100%	95.3%	114%	115%
Cc1ncc(COP(=O)(O)O)c(C=O)c1O [Pyridoxal phosphate]	103% and 104%	105%	100%	106%	100%	106%	103%	110%
C=C(c1ccc(C(=O)O)cc1)c1cc2c(cc1C)C(C)(C)CCC2(C)C [Bexarotene]	84.9% and 95.7%	87.6%	85.7%	106%	89.4%	103%	33.3%	63.5%
CC1CNc2c(cccc2S(=O)(=O)N[C@@H](CCCNC(=N)N)C(=O)N2CC[C@@H](C)C[C@@H]2C(=O)O)C1 (stereo partly drawn) [Argatroban]	107% and 105%	94%	100%	108%	103%	101%	91.7%	107%
OC[C@H]1O[C@H](O[C@H]2[C@H](O)[C@@H](O)C(O)O[C@@H]2CO)[C@H](O)[C@@H](O)[C@@H]1O (mixture of isomers) [Maltose]	96.1% and 91.6%	99.6%	102%	102%	98.9%	98.9%	96.6%	104%
CO[C@]1(CC[C@@H](C)CO[C@@H]2O[C@H](CO)[C@@H](O)[C@H](O)[C@H]2O)O[C@H]2C[C@H]3[C@@H]4CC=C5C[C@@H](O[C@@H]6O[C@H](CO)[C@@H](O[C@@H]7O[C@@H](C)[C@H](O)[C@@H](O)[C@H]7O)[C@H](O)[C@H]6O[C@@H]6O[C@@H](C)[C@H](O)[C@@H](O)[C@H]6O)CC[C@]5(C)[C@H]4CC[C@]3(C)[C@H]2[C@@H]1C [Methylprotodioscin]	0.68% and 0.5%	1.3%	0.54%	0.79%	0.52%	0.56%	0.5%	0.54%
C[C@@H]1O[C@@H](O[C@H]2[C@H](O[C@H]3CC[C@@]4(C)[C@@H](CC[C@]5(C)[C@@H]4CC=C4[C@@H]6CC(C)(C)CC[C@]6(C(=O)O)CC[C@]45C)[C@]3(C)CO)OC[C@H](O)[C@@H]2O)[C@H](O)[C@H](O)[C@H]1O	33.7% and 24.8%	40.6%	71.8%	74.1%	39%	45.4%	45%	48.8%
C=CCC(=NOS(=O)(=O)O)S[C@@H]1O[C@H](CO)[C@@H](O)[C@H](O)[C@H]1O (stereo in doubt) [Sinigrin]	96.4% and 104%	99.7%	93.4%	96.4%	94.1%	97.8%	101%	101%

SMILES	cell viability ([1]; SRSF2 genotype: SRSF2 P95H/wt)	cell viability ([1]; SRSF2 genotype: SRSF2 wt/wt)	cell viability ([2]; SRSF2 genotype: SRSF2 P95H/wt)	cell viability ([2]; SRSF2 genotype: SRSF2 wt/wt)	cell viability ([3]; SRSF2 genotype: SRSF2 P95H/wt)	cell viability ([3]; SRSF2 genotype: SRSF2 wt/wt)	cell viability ([4]; SRSF2 genotype: P95H/wt)	cell viability ([4]; SRSF2 genotype: wt/wt)
C=CC(=O)N[C@H]1CCOC[C@H]1Nc1ncc2cc(-c3c(Cl)c(OC)cc(OC)c3Cl)ccc2n1	78.2% and 81.3%	80.2%	85.8%	90.5%	78.8%	79.8%	66.8%	72.7%
CCOC(=O)[C@H](CCc1ccccc1)N[C@@H](C)C(=O)N1Cc2cc(OC)c(OC)cc2C[C@H]1C(=O)O [Moexipril HCl]	93.9% and 103%	104%	110%	105%	106%	109%	104%	95.9%
CC/C=C(\C(=O)N[C@@H]1C(=O)N2C(C(=O)OCOC(=O)C(C)(C)C)=C(COC(N)=O)CS[C@H]12)c1csc(N)n1 [Cefcapene Pivoxil Hydrochloride]	101% and 102%	109%	93.2%	103%	97.3%	105%	114%	106%
COc1cc2nc(N3CCN(C(=O)c4ccco4)CC3)nc(N)c2cc1OC [Prazosin HCl]	99.9% and 102%	102%	96.8%	103%	101%	97%	102%	95.6%
CS(=O)(=O)c1cccc(C[C@H](NC(=O)c2c(Cl)cc3c(c2Cl)CCN(C(=O)c2ccc4ccoc4c2)C3)C(=O)O)c1 [Lifitegrast]	96.8% and 97%	90.3%	90.5%	102%	93.7%	96.6%	92.2%	94.9%
N[C@@H](C(=O)N[C@@H]1C(=O)N2C(C(=O)O)=C(Cl)CS[C@H]12)c1ccccc1 [Cefaclor]	109% and 110%	113%	104%	104%	108%	106%	112%	123%
CC(C)C[C@H](NC(=O)CNC(=O)c1cc(Cl)ccc1Cl)B1OC(=O)CC(CC(=O)O)(C(=O)O)O1 (stereo partly drawn) [Ixazomib Citrate (MLN9708)]	2.32% and 2.83%	4.01%	0.72%	2.45%	0.35%	0.36%	0.42%	1.49%
C=C[C@@H]1CNC(=S)O1 [Epigoitrin]	103% and 97.6%	101%	91.3%	93.1%	101%	99.2%	103%	104%
OCC(O)C(O)CO (stereo not drawn) [Erythritol]	100% and 105%	99.9%	98.4%	106%	101%	101%	98.2%	110%
Cc1ccc(Cl)cc1N(CC(=O)Nc1c(F)cccc1F)S(C)(=O)=O	104% and 111%	116%	99.5%	106%	102%	105%	110%	124%
O=CC[C@@H](O)[C@H](O)[C@H](O)CO [2-Deoxy-D-glucose]	104% and 94.5%	99.2%	101%	107%	102%	101%	91.3%	108%
Cc1noc(C)c1-c1ccc(-c2cc(C(N)=O)c(NC(N)=O)s2)c(O[C@H]2CCNC2)c1	101%	93.8%	94.9%	103%	89.5%	99.7%	101%	105%
COc1ccc(-c2cc3c(C)nc(N)nc3n([C@H]3CC[C@H](OCCO)CC3)c2=O)cn1	40.2% and 40.4%	39.5%	32.4%	27.5%	22.9%	23.3%	1.55%	8.86%
CCOc1ccc2ccccc2c1C(=O)N[C@@H]1C(=O)N2[C@@H]1SC(C)(C)[C@@H]2C(=O)O [Nafcillin Sodium]	106%	101%	104%	115%	101%	108%	98%	107%
C=CC(=O)N1CCN(CCCn2c(=O)c(-c3c(Cl)c(OC)cc(OC)c3Cl)cc3cnc(NC)nc32)CC1	85.1% and 88.1%	86.8%	63.3%	72.7%	85.3%	88.1%	65.2%	69.4%
COC(=O)N[C@H](C(=O)N1CCC[C@H]1c1ncc(-c2ccc(-c3ccc(-c4cnc([C@@H]5CCCN5C(=O)[C@@H](NC(=O)OC)C(C)C)[nH]4)cc3)cc2)[nH]1)C(C)C	93.2% and 92%	89.7%	72.4%	83.9%	78.2%	88.5%	84.6%	84.3%
O=C(Nc1cccc2cccnc12)c1ccc(N2C(=O)C3C4C=CC(C4)C3C2=O)cc1 (stereo not drawn) [IWR-1-endo]	95.8% and 94%	101%	100%	103%	111%	118%	97.9%	98.8%
CCCCCCOC(=O)c1cc(=O)c(O)c2c(O)c(O)c(OC)cc2c1	14.8% and 16.8%	46.8%	45.2%	45.2%	61.5%	58.9%	19.8%	42.4%
